Out of some 69,000 compounds screened, about 8,600 (12%) showed an effect of 50% or more. What follows is part of a selection rich in strong results, with near analogues and random picks from the rest.
system: Plasmodium berghei; assay: Screen against P. berghei liver stage (PbLuc), transformed with Luciferase, at 10uM; format: functional, HepG2; settings: tested at 10 uM

Point of comparison: `COCC(=O)N1CCc2c(nnn2C)C1COCCN1CCCC1` (stereo not drawn), INHIBITION 29%. Against it:
- CN(C)c1ccc(CN(CC2CCCO2)C(=O)c2csnn2)cc1 (stereo not drawn) — lower, 11.8%
- CC1(c2cc[nH]n2)CCN(C(=O)c2ccc(Cl)cc2)CC1 — lower, -2.09%
- COC[C@@]12CCC[C@@H]1CN(C(=O)CN(C)C)C2 — higher, 56.4%
- CN(C)C(=O)N1C[C@H]2CCC[C@@]2(COc2ccccn2)C1 — lower, -9.67%
- COC[C@@]12CCC[C@@H]1CN(C(=O)N1CCCC1)C2 — lower, 18.6%
- O=C(c1ncccn1)N1C[C@H]2CCC[C@@]2(COc2ccccn2)C1 — lower, -15.1%
- CN(C)CC(=O)N1C[C@H]2CCC[C@@]2(COc2ccccn2)C1 — higher, 52.9%
- COCCC(=O)N1C[C@H]2CCC[C@@]2(COC)C1 — lower, 24.6%
- COC[C@@]12CCC[C@@H]1CN(C(=O)COC1CCCC1)C2 — higher, 32.5%
- CCOCC(=O)N1C[C@H]2CCC[C@@]2(COC)C1 — lower, -0.284%
- COCC(=O)N1C[C@H]2CCC[C@@]2(COC)C1 — higher, 85.2%
- Cc1cccc(CN2C(=O)CCC23CCN(c2ncc(F)cn2)CC3)n1 — lower, -26.8%
- O=S(=O)(N1CCOCC1)N1CCCC(c2ccccn2)C1 (stereo not drawn) — lower, 15.99%
- COc1c(C2CCCN2C(=O)c2c(C)noc2C(C)C)c(C)nn1C (stereo not drawn) — higher, 35.9%
- Cc1ccc(C(=O)Nc2nn[nH]n2)s1 — lower, 2.61%
- Cc1cc(C)c(CNC(=O)NCc2ccc3c(c2)OCCO3)c(=O)[nH]1 — lower, -54.6%
- CS(=O)(=O)N1CCN(C(=O)c2cc(-c3cccs3)cs2)CC1 — higher, 33.3%
- CCc1oc(C(=O)NC(C)c2ncn[nH]2)cc1CN1CCCC1 (stereo not drawn) — lower, 7.24%
- Cc1cccnc1NC(=O)NCc1cccnc1OC(C)C — lower, 19.4%
- Cc1cc(C(=O)NC2(c3ccc(Br)cc3)CC2)n(C)n1 — higher, 47%
- CC(=O)N1N=C(c2ccncc2)OC1C(=O)N(C)CCc1ccccc1 (stereo not drawn) — lower, 0.618%
- CNc1ncccc1CN1CCN(c2cc(NC3CC3)nc(N)n2)CC1 — lower, 5.11%
- CCc1ccc2nc(NCCCN(CCO)CCO)cc(C)c2c1 — higher, 42%
- CCc1ccc2nc(NCCOCCO)cc(C)c2c1 — lower, -46.7%
- CCc1ccc2nc(NCC(O)CO)cc(C)c2c1 (stereo not drawn) — higher, 50.7%
- Cn1c(N2CCOCC2)nc2cc(C(=O)N[C@@H]3CC[C@@H](N)C3)ccc21 — higher, 33.4%
- CN(C)CCNC(=O)c1ccn(-c2ccc3ccccn23)n1 — lower, 13.6%
- Cc1cc(CN2CCN(C(c3ccccc3)c3ccccc3)CC2)no1 — higher, 85.4%
- Cc1cc(CN2CCN(CC(O)c3ccccc3)CC2)no1 (stereo not drawn) — higher, 36.4%
- Cc1cc(CN2CCN(CC(O)c3ccc(C)c(C)c3)CC2)no1 (stereo not drawn) — higher, 62.6%
- Cc1cc(CN2CCN(CC(O)c3cccc(F)c3)CC2)no1 (stereo not drawn) — lower, -17.6%
- Cc1cc(CN2CCN(CC(O)c3ccc4c(c3)OCO4)CC2)no1 (stereo not drawn) — lower, -1.14%
- Cc1cc(CN2CCN(CC(O)c3ccc(Cl)cc3)CC2)no1 (stereo not drawn) — lower, 9.14%
- COC(=O)c1ccc(N(C(=O)c2ccncc2)C(C)C)c(C)c1 — lower, 7.18%
- COc1ccc(CN2CCCCC2Cn2nc(C)nc2C)cc1F (stereo not drawn) — lower, -37.7%
- Cc1cn(-c2ccccc2)nc1NS(=O)(=O)c1cc(C(=O)O)sc1C — lower, 8.38%
- O=C(CCn1cccn1)N1CC[C@@H](c2ccc3ccccc3c2)[C@H](O)C1 — lower, -28.9%
- O=C(CCN1CCCC1)N1CC[C@@H](c2ccc3ccccc3c2)[C@H](O)C1 — higher, 52.2%
- O=C(CCN1CCCO1)N1CC[C@@H](c2ccc3ccccc3c2)[C@H](O)C1 — lower, 8.74%
- CCN1Cc2ccccc2CC2(CCN(CC3CCC3)CC2)C1=O — higher, 36.5%
- Cc1n[nH]cc1CNCc1ccnc(OCC(F)(F)F)c1 — lower, 28.5%
- Cc1n[nH]cc1CNC(=O)Nc1cccc(OCC(F)(F)F)c1 — higher, 60.3%
- COc1cccc(NC(=O)NCc2cnn(C)c2)c1 — lower, 13%
- CN1CCOC(CNCc2cccc(OCC(F)(F)F)c2)C1 (stereo not drawn) — lower, 21.7%
- CC(C)C(=O)Nc1cccc(OCC(=O)NCc2ccccc2F)c1 — higher, 40.6%
- Cc1n[nH]cc1CNCc1cccc(OCC(F)(F)F)c1 — higher, 66.3%
- CCN(Cc1cnn(C)c1)C[C@H]1CC[C@@H](Cc2cccc(C#N)c2)O1 — lower, -15.7%
- O=C1CN(C(=O)C2CCCCC2)CC(O)CN1Cc1ccco1 (stereo not drawn) — lower, -11.1%
- CC(C)c1nc2n(n1)CC(NCc1ncc(C(C)(C)C)o1)CC2 (stereo not drawn) — lower, -33.9%
- Cc1c(C)n2c(SCC(=O)N3CCC(C)CC3)nnc2[nH]c1=O — lower, -5.1%
- Cc1ccn(CCC(=O)NCc2ccc(C)o2)n1 — lower, 27.5%
- Cc1cc(C(=O)NCc2ccco2)nn1C — lower, 10.075%
- Cc1cc(C)c2cc(CNCc3ccc(C)o3)c3nn(C)c(=O)n3c2c1 — higher, 54.5%
- Cc1cc(C)c2cc(CNCc3ccco3)c3nn(C)c(=O)n3c2c1 — higher, 60.4%
- Cc1cc(C)c(N(CC(O)CNCc2ccco2)S(C)(=O)=O)c(C)c1 (stereo not drawn) — lower, 9.96%
- Cc1ccc(CNC(=O)c2cc(C)n(C)n2)o1 — higher, 35.75%
- CNc1cc(C2CCCN2Cc2ccc(OCC(=O)O)cc2)ccn1 (stereo not drawn) — lower, -17.7%
- Cc1ccc(N2CCCN(C(=O)CCC3CCCO3)CC2)nn1 (stereo not drawn) — lower, -14.6%
- CN(CCSc1nncn1CC(F)(F)F)c1ccccc1 — lower, -31.4%
- O=C(Cc1cccc(F)c1)NCCCNC(=O)c1cccc(O)c1 — lower, -29.7%
- Cc1ncc(CNC(=O)CCc2c(C)noc2C)c(C2CCCN2C)n1 (stereo not drawn) — lower, 4.08%
- Cn1nc(C2CCN(C(=O)Cc3cccc(F)c3)CC2)c2cccnc21 — higher, 46.6%
- CN1CCCN(C[C@@H]2CN(C(=O)CC3CCC3)C[C@@H]2CO)CC1 — lower, -6.91%
- COc1cccc(CC(=O)N2CCN(C)c3ncccc3C2)c1 — lower, -93%
- CNC(=O)C1CCCN(C(=O)c2ccccc2-n2cc(CN)cn2)C1 (stereo not drawn) — lower, 1.62%
- CN(C)C(=O)C1CCCN(C(=O)c2ccccc2-n2cc(CN)cn2)C1 (stereo not drawn) — higher, 50.8%
- NCc1cnn(-c2ccccc2C(=O)N2CCCC(C(N)=O)C2)c1 (stereo not drawn) — lower, 9.05%

Reference: ChEMBL document CHEMBL4513216, “Probing the Open Global Health Chemical Diversity Library for Multistage-Active Starting Points for Next-Generation Antimalarials” (ACS Infect Dis, 2020)
